# TbPYK inhibitor: inhibitors of Trypanosoma brucei pyruvate kinase; TbPYK enzyme, Kinase-Glo Plus ATP luminescence, 45 min; Q57TT1; hit rate 0.12% among 410,000; Potency, µM (top dose mostly 76.8 µM), usual class: inhibitors; further: nearly all actives have a fitted effect of over 50% in size
#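 Readout: single end-point luminescence (Kinase-Glo Plus, 10 min). Reaction conditions were TbPYK/substrate plus 130 uM ADP, 45 min at RT, pH 7.2 TEA buffer. No-enzyme wells served as controls, and data were normalized before concentration-response fitting.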
# VACV Venus inh: vaccinia inhibition (Venus reporter); Vaccinia virus Venus reporter expression, fluorescence; Potency, µM (doses to about 36.5 µM), usual class: inhibitors; hit rate 0.46% among 330,000; calls by dose curve; tested in A549 cells; further: nearly all actives have a fitted effect of over 30% in size
# LmPK inhibitor: blocks Leishmania mexicana pyruvate kinase activity; Potency, µM (series often up to 57.5 µM), usual class: inhibitors; hit rate 0.37% among 290,000; purified LmPK, Kinase-Glo ATP luminescence, 1 h
# Target sequence (Q27686 whole entry, looked up): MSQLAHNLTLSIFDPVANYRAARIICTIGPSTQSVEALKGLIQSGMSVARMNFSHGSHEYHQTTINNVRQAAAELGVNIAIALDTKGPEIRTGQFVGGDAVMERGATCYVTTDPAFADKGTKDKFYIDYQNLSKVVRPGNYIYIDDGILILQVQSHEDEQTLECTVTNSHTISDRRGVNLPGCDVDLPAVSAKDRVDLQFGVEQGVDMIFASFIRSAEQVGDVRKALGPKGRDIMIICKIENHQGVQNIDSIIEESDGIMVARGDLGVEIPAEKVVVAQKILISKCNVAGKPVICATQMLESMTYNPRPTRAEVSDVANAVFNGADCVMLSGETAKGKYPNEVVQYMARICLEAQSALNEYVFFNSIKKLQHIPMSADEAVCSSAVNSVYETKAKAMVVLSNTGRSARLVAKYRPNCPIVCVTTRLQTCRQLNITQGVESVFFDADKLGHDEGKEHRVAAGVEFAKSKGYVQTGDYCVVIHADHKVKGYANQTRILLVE
#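 In 50 mM imidazole pH 7.2 with 7 mM MgCl2, LmPK (0.1 nM) turned over PEP (0.5 mM) and ADP (0.1 mM) for 1 h at room temperature. Luciferase read-out of ATP.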
# HCMV antiviral: human cytomegalovirus inhibition | HFF cells, HCMV-luciferase reporter, 72 h; active compounds read low | activity change, negative = inhibition, % at 57.5 µM | hit rate 4.5% among 410,000 | AID 1259415; in the data active means activity change below about -60%; inconclusive means no clear call, values can overlap the other calls; inactive means above about -39%
#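 Cell-based, HFFs, 1000 cells/well, 16 h 37C; cpds in DMSO + HCMV-luc, MOI 1 PFU/cell; 72 h 37C; OneGlo luminescence after 5 min RT; norm. to buffer vs Salinomycin 10uM.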
# VACV mCherry inh: vaccinia inhibition (mCherry reporter). hit rate 0.63% among 310,000. Vaccinia virus mCherry reporter infection, fluorescence. Potency, µM (doses to about 36.5 µM), usual class: inhibitors. AID 720579; calls by dose curve; tested in A549 cells; further: nearly all actives have a fitted effect of over 35% in size
# Numbers stand for hits; - = inactive; ? = inconclusive; . = not tested or not shown; + = active, no number; ! = not active in a repeat; [ ] = another dose, or the depositor's remark. Most compounds without a hit are left out; they make up all but 5% or so of the library. Unless noted, the call rests on the fitted dose curve; in most records, active means well fitted curve in the direction sought with a large enough effect; inconclusive means small, poorly fitted or top-dose-only effect, or another doubt; inactive means no such curve, though single readings can be large; an effect the other way counts as inactive or inconclusive.
SMILES,TbPYK inhibitor,VACV Venus inh,LmPK inhibitor,HCMV antiviral,VACV mCherry inh
O=C(c1ccc2nc(-c3ccco3)c(-c3ccco3)nc2c1)N1CCN(c2ccccc2)CC1,-,.,-,-107.7,.
O=C(CNc1ccccc1)N/N=C/c1c(O)ccc2ccccc12,-,.,-,-89,.
CCOc1cc(/C=C2\N=C(SC(C)C(N)=O)N(c3ccc(OC(F)F)cc3)C2=O)ccc1O (stereo unspecified),-,.,-,-62,.
O=c1[nH]c(-c2ccccn2)nc2sc(-c3ccccc3)cc12,-,?,-,-112,4.5µM
COc1ccc(-c2cn(-c3ccc(OC)cc3)c3[n+]2-c2ccccc2CC3)cc1,-,-,-,-96.9,-
O=C(NNC(=S)Nc1ccc(Cl)cc1)c1ccccc1OC(F)F,-,?,-,?,13µM
Cc1ccccc1NC(=O)CCc1c(C)nn(-c2ccc(N3CCCCC3)nn2)c1C,-,-,-,-,-
Cc1cc(Br)ccc1NC(=O)CNC(=O)CSc1nccn1C,-,-,.,-,-
CN(C(=O)c1c(Cl)nc2sccn12)C1CCCCC1,-,-,-,-,-
CCOc1cc(/C=C2\CN(CC)C/C(=C\c3ccc(O)c(OCC)c3)C2=O)ccc1O,-,-,-,-101,?
CC(C)(Oc1ccc(Cl)cc1)C(=O)Nc1ccc2oc(=O)ccc2c1,-,-,-,-66,-
c1ccc2sc(-c3ccncc3)nc2c1,-,-,?,-,-
O=C(Nc1ccc2oc(=O)ccc2c1)c1ccc(-c2cccc(Cl)c2)o1,-,-,-,-64,-
CN(C)S(=O)(=O)N1CCC(Oc2ccc(C(=O)NC3Cc4ccccc4C3)cc2)CC1,-,.,-,-81,.
CCCCN(CCCNc1ncnc2nc[nH]c12)c1ccccc1,-,?,-,-,?
NC(=O)CSc1nc2c(c(=O)n1-c1ccccc1)C1(CCCCC1)Cc1ccccc1-2,-,-,-,-93,-
CCOC(=O)CCn1nnc(N)n1,-,-,-,-,-
Cc1ccc(-c2csc(Cc3nc(-c4cc5ccccc5oc4=O)cs3)n2)cc1,-,-,-,-80,-
S=C(Cc1ccccc1)N1CCOCC1,-,-,.,-,-
CCc1cc(-c2nnn(CCC3COCCO3)c2CC)cc(CC)c1-c1cn(Cc2ccc3ccccc3c2)nn1 (stereo unspecified),-,?,.,-67,?
Cc1ccc(-n2nnnc2C2CCN(S(=O)(=O)c3ccc(OC(F)(F)F)cc3)CC2)cc1,-,-,.,-,-
C[C@H]1CCCC(=O)CCC/C=C/c2cc(O)cc(O)c2C(=O)O1,-,-,-,-99,-
S=C1NCN(CCc2ccccc2)CN1Cc1ccccc1,-,.,-,-62,.
COc1cc(/C=C2\CCC/C(=C\c3ccc(O)c(OC)c3)C2=O)ccc1O,-,?,-,-101,6.3µM
Cc1ccc(NC(=O)c2ncn[nH]2)cc1,-,-,-,-,-
SMILES,TbPYK inhibitor,VACV Venus inh,LmPK inhibitor,HCMV antiviral,VACV mCherry inh
CCOc1ccccc1N=Nc1c(C)[nH]n(C(N)=S)c1=O,-,-,-,-85,-
COc1ccc(Nc2nc(N)nc(CSC(=S)N3CCCCC3C)n2)cc1 (stereo unspecified),-,?,-,-63,-
O=C(Nc1ccccc1)C1=C(c2ccccc2)S(=O)(=O)CCS1(=O)=O,?,?,-,-92.7,?
O=C(Nc1ccc(F)c(F)c1)c1ccc(F)c(S(=O)(=O)N2CCC3(CC2)OCCO3)c1,-,?,-,-82!,-
O=C(COc1ccccc1)Nc1c(C(=O)N2CCC(N3CCCCC3)CC2)oc2ccccc12,-,.,-,-69.5,.
CCN(CC)C(=O)Cn1c(C)c(/C=C/c2cc[n+](C)cc2)c2ccccc21,-,.,-,-,.
Cc1nn(-c2ccccc2)c(C)c1/C=N/NC(=O)c1cc(-c2ccc(Br)s2)[nH]n1,-,.,-,-,.
Cc1ccc(NS(=O)(=O)c2cccc(C(=O)NCC3CCCO3)c2)cc1 (stereo unspecified),-,-,.,-,-
CCOc1ccc(NC(=O)c2ccccn2)cc1,-,-,13µM,?,-
COc1ccccc1NS(=O)(=O)c1cccc(NC(=O)Nc2ccc(Cl)cc2)c1,-,?,-,-85,-
Cc1cc(-n2c(SCc3ccccc3F)nc3[nH]ncc3c2=O)ccc1Cl,-,-[7.34 µM],.,-64,-[7.34 µM]
O=C(Nc1ccc(N2CCOCC2)cc1)Nc1ccc2nc(-c3ccco3)c(-c3ccco3)nc2c1,-,.,-,-60.4,.
Cc1ccn2cc(-c3cc4ccccc4oc3=O)nc2c1,-,-,14µM,-,-
O=C(N/N=C/c1ccccn1)c1cc(-c2ccc(Cl)s2)[nH]n1,-,-,-,-,13µM
CN1Cc2sc(NC(=S)NC(=O)c3ccccc3)c(C#N)c2CC1(C)C,-,-,-,-76,-
COc1ccc(Cn2c(CCC(=O)N3CCN(c4ccccn4)CC3)nc3ncccc3c2=O)cc1,-,-,-,-,-
CCN1/C(=C/c2ccc3cc(C)ccc3[n+]2C)Sc2ccc3sccc3c21,-,.,-,-96,.
O=C1NC(c2ccccc2)C(c2ccccc2)N1 (stereo unspecified),-,-,.,-,-
CCN(Cc1ccc(OC)c(COC)c1)CC1CCCN(CCc2cccc(OC)c2)C1 (stereo unspecified),-,.,-,-74.9,.
Cc1noc(C)c1CSCC(=O)N(C)CC(=O)Nc1cccc(F)c1,-,-,-,-,-
CCOc1ccc(-n2nc3ccc(NC(=O)CC)cc3n2)cc1,-,-,-,-,-
CC(=O)NC(Cc1cc(C)ccc1C)C(=O)N1CCN(C(=O)Nc2ccc(C(C)=O)cc2)CC1 (stereo unspecified),-,.,-,.,.
Cc1ccc(Cn2c(=O)n(-c3ccc(C)c(C)c3)c(=O)c3c(C)c(C)sc32)cc1,-,-,.,-,-
CCOc1ccc(Nc2nc(Nc3ccc(O)cc3)nc(C)c2[N+](=O)[O-])cc1,-,-,-,-,-
O=C(/C=C/c1ccccc1)NC(=S)NNC(=O)c1cccnc1,-,.,-,-,.
CC(C)(C)c1cc(CCC(=O)Nc2ccncc2)cc(C(C)(C)C)c1O,-,.,.,-63,.
O=C(N/N=C/c1ccccn1)c1cc(-c2ccc(Br)s2)[nH]n1,-,-,-,-,-
Cc1ccc2nc(SCC(=O)N3CCN(C(=O)c4ccco4)CC3)[nH]c2c1,-,-,-,-,-
CC(c1ccccc1)n1c(SCC(=O)N2CC(=O)Nc3ccccc32)nc2ccccc2c1=O (stereo unspecified),-,?,-,-81,-
COc1ccc(CN2CCN(C(C)C(=O)NC(C)c3ccc(F)cc3)CC2)cc1F (stereo unspecified),-,-,-,?,-
